PubChem BioAssay (Tox21)
Records with an inconclusive call do not appear. Activity calls are given as the source filed them. Unless noted, calls come from the whole dose curve; as a rule, active = well fitted curve in the direction sought with a large enough effect in the repeat runs; inconclusive = weak or mixed curves; inactive = no such curve, though single readings can be large; an effect the other way counts as inactive or inconclusive.

How the values were obtained:
[1] = qHTS assay to identify small molecule agonists of the peroxisome proliferator-activated receptor delta (PPARd) signaling pathway - cell viability counter screen (AID 743211); note: nearly all actives have a fitted effect of over 55% in size
Method in brief: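 Counter screen for cytotoxicity run in parallel with the PPARd reporter screen. Beta-lactamase reporter HEK293H cells exposed to compounds 17 h; ATP-based CellTiter-Glo luminescence quantified viability.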

[2] = qHTS assay to identify small molecule antagonists of the peroxisome proliferator-activated receptor delta (PPARd) signaling pathway - cell viability counter screen (AID 743213); note: nearly all actives have a fitted effect of over 50% in size
Method in brief: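 Viability counter-screen, qHTS format: PPARd-bla HEK293H, L165041 300 nM final, 17 h compound exposure at 37 C, CellTiter-Glo luminescence after 30 min RT.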

[3] = qHTS assay to identify small molecule agonists of the farnesoid-X-receptor (FXR) signaling pathway - cell viability counter screen (AID 743218); note: nearly all actives have a fitted effect of over 45% in size
Method in brief: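 Luminescence from CellTiter-Glo, read after 30 min at RT, reports viability of GeneBLAzer FXR-UAS-bla HEK 293T cells treated 16 h with compounds in the wells used for the beta-lactamase reporter.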

[4] = qHTS assay to identify small molecule antagonists of the farnesoid-X-receptor (FXR) signaling pathway - cell viability counter screen (AID 743221; active = well fitted cell-killing curve with a large enough effect in the repeat runs, not every such curve was filed as active; note: nearly all actives have a fitted effect of over 50% in size)
Method in brief: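 Multiplexed counter screen: viability of FXR-bla HEK 293T cells under agonist stimulation by chenodeoxycholic acid (50 uM, final) and test compound for 16 h at 37 C, measured by CellTiter-Glo luminescence in the reporter wells.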

[5] = molecular target: Vitamin D3 receptor (Homo sapiens) (UniProt P11473); experiment: qHTS assay to identify small molecule agonists of the vitamin D receptor (VDR) signaling pathway (AID 743222; calls by dose curve)
Method in brief: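 Beta-lactamase reporter readout (LiveBLAzer B/G FRET, 2 h RT) in VDR-bla cells after 16 h compound treatment at 37C, 5% CO2; cells pre-incubated 4 h before pin transfer of DMSO solutions.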

[6] = molecular target: Vitamin D3 receptor (Homo sapiens) (UniProt P11473); experiment: qHTS assay to identify small molecule antagonists of the vitamin D receptor (VDR) signaling pathway (AID 743223; active = well fitted inhibition curve with a large enough effect in the signal ratio in the repeat runs, not every such curve was filed as active; the % refers to the signal ratio)
Method in brief: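 Cells carrying a VDR-driven beta-lactamase reporter (VDR-bla) were co-treated with compound and 3 nM final 1alpha,25-dihydroxyvitamin D3 for 16 h at 37C; reporter activity was measured as FRET substrate fluorescence after 2 h at room temperature.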

[7] = qHTS assay to identify small molecule agonists of the vitamin D receptor (VDR) signaling pathway - cell viability counter screen (AID 743224); note: series mostly up to about 63 µM; nearly all actives have a fitted effect of over 50% in size
Method in brief: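 Cytotoxicity counter screen: VDR-bla cells, 16 h compound exposure at 37C, 5% CO2; CellTiter-Glo luminescence, 30 min RT, same wells as bla read.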

[8] = qHTS assay to identify small molecule antagonists of the vitamin D receptor (VDR) signaling pathway - cell viability counter screen (AID 743225); note: nearly all actives have a fitted effect of over 50% in size
Method in brief: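 HEK293T VDR-bla; cpd + 1a,25-(OH)2D3 3 nM final, 16 h 37C/5% CO2; B/G FRET substrate 2 h RT; then CellTiter-Glo 30 min RT, luminescence.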

[9] = qHTS assay to identify small molecule agonists of the NFkB signaling pathway - cell viability counter screen (AID 1159515; calls by dose curve; note: series mostly up to about 61 µM; nearly all actives have a fitted effect of over 55% in size)
Method in brief: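 ME-180 NFkB-bla cells, 2,000/well; overnight attach; compound 5 hr, 37 C/5% CO2; LiveBLAzer substrate 1.5 hr RT; then CellTiter-Glo in same wells, 30 min RT, luminescence read.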

[10] = qHTS assay to identify small molecule agonists of the endoplasmic reticulum stress response signaling pathway - cell viability counter screen (AID 1159517; calls by dose curve)
Method in brief: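 Steps: seed 1,500 ESRE-bla HeLa cells per well; incubate overnight at 37 C, 5% CO2; add compounds in DMSO for 5 hr; run FRET substrate 2 hr RT; add CellTiter-Glo, wait 30 min, read luminescence.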

[11] = qHTS assay to identify small molecule antagonists of the retinoid-related orphan receptor gamma (ROR-gamma) signaling pathway - cell viability counter screen (AID 1159520); note: nearly all actives have a fitted effect of over 50% in size
Method in brief: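 Tet-on ROR gamma CHO cells were given compounds for 2 hr, then doxycycline hyclate at 1 uM final, and incubated 16 hr at 37 C. Viability was measured as ATP content by CellTiter-Glo luminescence.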

[12] = molecular target: Nuclear receptor ROR-gamma (Homo sapiens) (UniProt P51449); experiment: qHTS assay to identify small molecule antagonists of the retinoid-related orphan receptor gamma (ROR-gamma) signaling pathway (AID 1159521)
Method in brief: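 Cells were plated, rested 4 h at 37 C, exposed to compounds for 2 h, then given 1 uM final doxycycline hyclate to induce RORγ expression. After 16 h, ONE-Glo luminescence from the ROR response element reporter was measured.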

[13] = qHTS assay to identify small molecule agonists of the AP-1 signaling pathway - cell viability counter screen (AID 1159525; calls by dose curve; note: nearly all actives have a fitted effect of over 55% in size)
Method in brief: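 Same-well cytotoxicity counter screen of the Tox21 10K library in ME-180 cells. The readout is ATP-dependent luminescence after 5 h compound treatment. Data are normalised to DMSO and tetra n-octyl ammonium bromide controls.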

[14] = qHTS assay to identify small molecule agonists of the AP-1 signaling pathway (AID 1159526; calls by dose curve)
[15] = molecular target: Peroxisome proliferator-activated receptor delta (Homo sapiens) (UniProt Q03181); experiment: qHTS assay to identify small molecule agonists of the peroxisome proliferator-activated receptor delta (PPARd) signaling pathway (AID 743212; calls by dose curve)
Method in brief: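 Read-out: beta-lactamase FRET fluorescence after 2 h room-temperature incubation with LiveBLAzer B/G substrate. Cells were HEK293H carrying a UAS-bla reporter for PPARd, treated at 37 C with DMSO-dissolved compounds.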

[16] = molecular target: Bile acid receptor (Homo sapiens) (UniProt Q96RI1); experiment: qHTS assay to identify small molecule agonists of the farnesoid-X-receptor (FXR) signaling pathway (AID 743220; active = well fitted activation curve with a large enough effect in the signal ratio in the repeat runs, not every such curve was filed as active; the % refers to the signal ratio)
Method in brief: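 FXR-UAS-bla HEK 293T cells carrying a UAS-driven beta-lactamase reporter were plated for 5 h at 37C/5% CO2, then exposed to DMSO-dissolved Tox21 10K compounds for 16 h at 37C. A LiveBLAzer B/G FRET substrate was loaded for 2 h at room temperature before fluorescence reading.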

[17] = molecular target: Peroxisome proliferator-activated receptor delta (Homo sapiens) (UniProt Q03181); experiment: qHTS assay to identify small molecule antagonists of the peroxisome proliferator-activated receptor delta (PPARd) signaling pathway (AID 743215; active = well fitted inhibition curve with a large enough effect in the signal ratio in the repeat runs, not every such curve was filed as active; the % refers to the signal ratio;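 note: cells stimulated with agonist L165041 at 300 nM final during compound exposure; series mostly up to about 62 µM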)
Method in brief: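 HEK293H GeneBLAzer PPARd UAS-bla reporter cells; cpd + L165041 300 nM final, 17 h 37 C; LiveBLAzer B/G FRET substrate 2 h RT; fluorescence intensity read-out. Antagonist mode.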

[18] = molecular target: Bile acid receptor (Homo sapiens) (UniProt Q96RI1); experiment: qHTS assay to identify small molecule antagonists of the farnesoid-X-receptor (FXR) signaling pathway (AID 743217; active = well fitted inhibition curve with a large enough effect in the signal ratio in the repeat runs, not every such curve was filed as active; the % refers to the signal ratio)
Method in brief: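 Read-out: beta-lactamase FRET fluorescence (LiveBLAzer B/G substrate, 2 h, room temperature) in GeneBLAzer FXR-UAS-bla HEK 293T cells. Compounds were co-dosed with 50 uM chenodeoxycholic acid (final) and incubated 16 h at 37 °C.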

[19] = qHTS assay to identify small molecule agonists of the endoplasmic reticulum stress response signaling pathway (AID 1159516; active = well fitted activation curve with a large enough effect in the signal ratio in the repeat runs, not every such curve was filed as active; the % refers to the signal ratio)
Method in brief: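 HeLa ESRE-bla reporter line; cpd 5 h, 37 C/5% CO2; LiveBLAzer B/G FRET substrate 2 h RT; ex 405, em 460/530 nm.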

[20] = molecular target: Retinoic acid receptor RXR-alpha (Homo sapiens) (UniProt P19793); experiment: qHTS assay to identify small molecule agonists of the RXR signaling pathway (AID 1159527; calls by dose curve; note: nearly all actives have a fitted effect of over 35% in size)
Method in brief: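 Cells plated at 2,000/well, rested 5 hr at 37 C, pin-dosed with DMSO compound solutions, incubated 16 hr, then loaded with B/G FRET substrate for 2 hr at RT before dual-emission fluorescence reading.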

Measured: Potency

Chain of Bile acid receptor (Homo sapiens) (Q96RI1 whole entry, looked up): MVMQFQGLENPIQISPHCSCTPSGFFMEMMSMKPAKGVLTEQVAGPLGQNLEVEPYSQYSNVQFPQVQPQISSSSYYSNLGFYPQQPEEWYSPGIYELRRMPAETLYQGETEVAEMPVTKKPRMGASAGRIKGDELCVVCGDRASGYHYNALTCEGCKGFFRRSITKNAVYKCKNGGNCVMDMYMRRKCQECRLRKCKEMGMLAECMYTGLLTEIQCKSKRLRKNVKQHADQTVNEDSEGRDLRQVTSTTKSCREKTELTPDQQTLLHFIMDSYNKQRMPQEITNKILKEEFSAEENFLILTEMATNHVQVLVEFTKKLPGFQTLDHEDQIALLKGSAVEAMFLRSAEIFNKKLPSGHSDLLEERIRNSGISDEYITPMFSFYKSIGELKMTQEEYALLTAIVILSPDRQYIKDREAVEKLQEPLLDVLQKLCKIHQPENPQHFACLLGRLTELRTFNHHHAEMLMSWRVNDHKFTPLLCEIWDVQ
Chain of Vitamin D3 receptor (Homo sapiens) (P11473 whole entry, looked up): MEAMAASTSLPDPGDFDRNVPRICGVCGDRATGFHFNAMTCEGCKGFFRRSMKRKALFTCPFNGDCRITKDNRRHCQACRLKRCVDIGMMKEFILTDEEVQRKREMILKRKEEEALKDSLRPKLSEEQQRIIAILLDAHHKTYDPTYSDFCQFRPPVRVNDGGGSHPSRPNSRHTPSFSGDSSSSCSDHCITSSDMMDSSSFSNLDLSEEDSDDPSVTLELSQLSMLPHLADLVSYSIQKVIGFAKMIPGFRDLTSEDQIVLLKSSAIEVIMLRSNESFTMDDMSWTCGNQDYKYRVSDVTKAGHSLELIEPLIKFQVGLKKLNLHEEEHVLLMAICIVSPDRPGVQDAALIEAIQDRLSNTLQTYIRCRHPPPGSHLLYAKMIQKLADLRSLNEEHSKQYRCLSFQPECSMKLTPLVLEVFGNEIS
Chain of Peroxisome proliferator-activated receptor delta (Homo sapiens) (Q03181 whole entry, looked up): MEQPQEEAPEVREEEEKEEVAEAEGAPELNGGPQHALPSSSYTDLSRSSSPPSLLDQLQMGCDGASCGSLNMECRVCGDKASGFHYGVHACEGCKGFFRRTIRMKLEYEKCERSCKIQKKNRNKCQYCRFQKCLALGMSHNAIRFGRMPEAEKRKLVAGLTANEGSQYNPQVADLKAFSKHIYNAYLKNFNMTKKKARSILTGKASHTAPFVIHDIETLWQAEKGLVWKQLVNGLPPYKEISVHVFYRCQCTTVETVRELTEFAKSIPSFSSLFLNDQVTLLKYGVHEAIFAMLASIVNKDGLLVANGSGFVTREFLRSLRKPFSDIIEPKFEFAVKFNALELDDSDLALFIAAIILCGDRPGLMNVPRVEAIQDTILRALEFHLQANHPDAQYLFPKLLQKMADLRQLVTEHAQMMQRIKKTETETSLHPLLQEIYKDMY
Chain of Retinoic acid receptor RXR-alpha (Homo sapiens) (P19793 whole entry, looked up): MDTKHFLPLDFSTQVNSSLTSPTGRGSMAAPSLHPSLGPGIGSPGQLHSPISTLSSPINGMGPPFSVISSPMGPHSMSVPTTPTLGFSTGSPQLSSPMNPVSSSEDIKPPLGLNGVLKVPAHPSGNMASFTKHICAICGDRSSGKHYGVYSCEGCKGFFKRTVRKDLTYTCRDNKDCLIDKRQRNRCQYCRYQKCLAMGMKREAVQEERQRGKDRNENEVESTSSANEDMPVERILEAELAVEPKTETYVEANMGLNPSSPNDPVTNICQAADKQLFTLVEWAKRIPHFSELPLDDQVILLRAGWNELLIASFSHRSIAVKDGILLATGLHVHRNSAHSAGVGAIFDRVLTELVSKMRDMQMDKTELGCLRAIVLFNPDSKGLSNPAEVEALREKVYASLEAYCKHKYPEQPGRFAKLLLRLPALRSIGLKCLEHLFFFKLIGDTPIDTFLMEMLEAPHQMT

C[Si](C)O[Si](C)(C)O[Si](C)(C)O[Si](C)C
not listed: [15] | [16] | [17] | [18] | [19] | [20]
inactive: all other assays above

CC(C)CCCC(C)CCO (stereo unspecified)
not listed: [5] | [7] | [17] | [18] | [19] | [20]
inactive: all other assays above

CCCC[C@H]1CN(CC2CCOCC2)C(=O)OC12CCN(C1(C)CCN(C(=O)c3c(C)ncnc3C)CC1)CC2
not listed: [2] | [5] | [6] | [11] | [16] | [18] | [19] | [20]
inactive: all other assays above

O=C(Cl)c1c(Cl)cccc1Cl
not listed: [16] | [18] | [19] | [20]
inactive: all other assays above

CN(C(=O)CCCOc1ccc2[nH]c(=O)ccc2c1)C1CCCCC1
not listed: [6] | [11] | [14] | [15] | [17]
inactive: all other assays above

C=C(C)C(=O)OC(C)C
inactive: [1] | [4] | [5] | [6] | [8] | [9] | [19] | [10] | [12] | [13]

COc1ccccc1OC(=O)Oc1ccccc1OC
not listed: [11] | [15] | [16] | [17] | [18] | [19] | [20]
inactive: all other assays above

CCCCCc1ccc(N)cc1
not listed: [2] | [11] | [14] | [16] | [17] | [18] | [20]
inactive: all other assays above

CC(C)=CCCC(C)CC=O (stereo unspecified)
not listed: [6] | [15] | [17] | [18] | [19] | [20]
inactive: all other assays above
